# Results from ChEMBL document CHEMBL1961873, “Compounds: GSK PKIS; Assays: Nanosyn kinase panel” (2012).
# Biological target: Misshapen-like kinase 1 (Homo sapiens) (UniProt Q8N4C8)
# Details: at 1 µM
# Misshapen-like kinase 1 (Homo sapiens), sequence (Q8N4C8 whole entry, looked up): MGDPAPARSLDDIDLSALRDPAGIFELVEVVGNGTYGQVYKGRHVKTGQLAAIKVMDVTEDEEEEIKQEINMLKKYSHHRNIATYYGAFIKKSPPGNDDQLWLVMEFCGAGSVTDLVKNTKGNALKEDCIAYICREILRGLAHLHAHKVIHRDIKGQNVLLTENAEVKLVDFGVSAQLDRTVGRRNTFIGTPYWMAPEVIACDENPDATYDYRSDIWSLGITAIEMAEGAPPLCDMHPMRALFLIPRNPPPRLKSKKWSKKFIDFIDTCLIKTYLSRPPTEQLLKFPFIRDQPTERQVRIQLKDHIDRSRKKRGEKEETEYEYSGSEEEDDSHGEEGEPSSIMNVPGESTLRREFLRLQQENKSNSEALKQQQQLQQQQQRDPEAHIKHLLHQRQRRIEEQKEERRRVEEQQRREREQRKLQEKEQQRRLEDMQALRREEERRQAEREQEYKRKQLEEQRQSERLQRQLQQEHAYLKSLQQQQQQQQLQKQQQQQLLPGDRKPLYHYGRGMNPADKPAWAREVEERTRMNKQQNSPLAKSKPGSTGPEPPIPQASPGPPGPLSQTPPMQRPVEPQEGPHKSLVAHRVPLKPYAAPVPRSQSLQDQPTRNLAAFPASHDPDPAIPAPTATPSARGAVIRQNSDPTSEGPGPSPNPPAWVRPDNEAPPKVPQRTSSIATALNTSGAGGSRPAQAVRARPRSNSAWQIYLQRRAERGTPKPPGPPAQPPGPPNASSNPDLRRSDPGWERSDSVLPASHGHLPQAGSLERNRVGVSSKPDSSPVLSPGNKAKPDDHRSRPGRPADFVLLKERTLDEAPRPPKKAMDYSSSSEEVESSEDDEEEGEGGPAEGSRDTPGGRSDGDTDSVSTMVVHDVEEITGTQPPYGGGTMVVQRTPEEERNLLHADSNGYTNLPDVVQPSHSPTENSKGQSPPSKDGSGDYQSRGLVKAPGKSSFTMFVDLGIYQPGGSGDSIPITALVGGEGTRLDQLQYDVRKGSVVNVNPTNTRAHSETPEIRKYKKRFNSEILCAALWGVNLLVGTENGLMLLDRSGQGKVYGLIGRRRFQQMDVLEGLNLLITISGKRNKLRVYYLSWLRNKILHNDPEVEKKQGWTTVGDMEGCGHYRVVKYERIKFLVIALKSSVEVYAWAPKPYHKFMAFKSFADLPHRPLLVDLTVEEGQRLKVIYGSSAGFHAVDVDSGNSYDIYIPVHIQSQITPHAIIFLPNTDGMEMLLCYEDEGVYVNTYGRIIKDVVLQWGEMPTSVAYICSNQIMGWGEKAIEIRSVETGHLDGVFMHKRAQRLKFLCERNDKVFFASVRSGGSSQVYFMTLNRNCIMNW
row,SMILES,inhibition
1,COc1cccc(/C=N/Nc2ncnc3c2cnn3-c2cccc(OC)c2)c1,10.9%
2,COc1ccc2ncn(-c3cc(O[C@H](C)c4ccccc4Cl)c(C(N)=O)s3)c2c1,5.42%
3,O=C(Nc1n[nH]c2cc(-c3cc(F)ccc3F)ccc12)C1CC1,45.7%
4,COc1ccc(-c2ccc3c(NC(=O)C4CC4)n[nH]c3n2)cc1,21.8%
5,Clc1ccc(CNc2nccc(-c3cnn4ncccc34)n2)cc1,10.7%
6,CN(C)CCOc1ccc(-c2cc(-c3ccc4c(c3)CCC4=NO)c(-c3ccncc3)o2)cc1,12.5%
7,COc1cc(N2CCN(C(C)C)CC2)ccc1Nc1nc(Nc2ccc(F)cc2C(=O)NC[C@@H](O)CO)c2cc[nH]c2n1,12%
8,Cc1ccc(C(=O)NC(C)C)cc1-c1ccc(C(=O)NCC2CC2)cc1,-1.09%
9,O=C(Nc1ccc(Oc2ccc3[nH]c(NC(=O)c4ccccc4)nc3c2)cc1)Nc1cc(C(F)(F)F)ccc1F,4.54%
10,Cc1ccc(C(=O)NC2CCC2)cc1-c1ccc(C(=O)NCC2CC2)cc1,4.67%
11,O=C1Nc2ccc(I)cc2C1=Cc1cc(Br)c(O)c(Br)c1,73.2%
12,COc1cc(C)c(N(C)C(=O)CN(C)C)cc1Nc1nc(Nc2cccc(F)c2C(N)=O)c2cc[nH]c2n1,1.74%
13,NS(=O)(=O)c1ccc(N/N=C2\C(=O)Nc3ccc(-c4cnco4)cc32)cc1,75.8%
14,CS(=O)(=O)CCNCc1ccc(-c2ccc3ncnc(Nc4ccc(OCc5ccccc5)c(Br)c4)c3c2)o1,5.24%
15,COc1cccc(-n2cnc3c(N/N=C/c4ccncc4)ncnc32)c1,16.9%
16,Cc1ccc(NC(=O)c2ccoc2)cc1-c1ccc(C(=O)NCC2CC2)cc1,1.4%
17,COc1ccc2cc(-c3c(-c4ccncc4)nc(-c4ccc([S+](C)[O-])cc4C)n3C)ccc2c1 (stereo not drawn),12.5%

row,SMILES,inhibition
1,CCS(=O)(=O)c1ccc(OC)c(Nc2ncc(-c3cccc(-c4ccccc4F)c3)o2)c1,6.72%
2,Fc1ccc(-c2ncn(C3CCNCC3)c2-c2ccnc(Oc3ccc(F)c(F)c3)n2)cc1,12%
3,COc1ccc2cc(-c3c(-c4ccncc4)nc(-c4ccc(S(C)(=O)=O)cc4C)n3C)ccc2c1,13.9%
4,O=C1NC(=O)C(c2cccc(Cl)c2)=C1Nc1ccc(Cl)c(C(=O)O)c1,7.9%
5,CN(C)c1ccc2c(c1)/C(=C/Nc1ccc(S(N)(=O)=O)cc1)C(=O)N2,63.6%
6,CN(c1ccc(NC(=O)Nc2c(Cl)cccc2Cl)cc1)c1ccnc(Nc2cccc(CS(C)(=O)=O)c2)n1,64.5%
7,COc1ccc(C2=C(N3CCc4ccccc43)C(=O)NC2=O)cc1,11%
8,NS(=O)(=O)c1ccc(Nc2cc(-c3ccc(O)c(F)c3)n[nH]2)cc1,65.7%
9,COc1cc2ncn(-c3cc(OCCc4ccccc4)c(C(N)=O)s3)c2cc1OC,18.8%
10,CN1CCN(CCCNc2nc3ccc(Oc4ccc(NC(=O)Nc5cc(C(F)(F)F)ccc5F)cc4)cc3[nH]2)CC1,1.26%
11,CCc1ccc(Oc2nccc(-c3c(-c4ccc(F)cc4)ncn3C3CCNCC3)n2)cc1,12.1%
12,CCS(=O)(=O)c1ccc(OC)c(Nc2ncc(-c3ccccc3Cl)o2)c1,22.4%
13,c1ccc(-c2n[nH]cc2-c2ccnc(-c3ccc(OCCN4CCOCC4)cc3)c2)nc1,69.2%
14,COc1cc(Nc2ncc3c(C)nc(-c4cccc(Oc5ccccc5)c4)n3n2)cc(OC)c1OC,2.84%
15,CNC(=O)c1cncc(/C=C/c2c(C)cccc2C)c1,3.59%
16,COc1cc(Nc2ncc3c(C)nc(-c4cccc(C(F)(F)F)c4)n3n2)cc(OC)c1OC,29.2%
17,CCN(CC)Cc1ccc(Nc2nccc(-c3cnn4ncccc34)n2)cc1,17%

# Biological target: T1, Serine/threonine-protein kinase 4 (Homo sapiens) (UniProt Q13043);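 also: mean inhibition of MST1, reported as part of the GSK PKIS dataset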
# T1 sequence (whole entry): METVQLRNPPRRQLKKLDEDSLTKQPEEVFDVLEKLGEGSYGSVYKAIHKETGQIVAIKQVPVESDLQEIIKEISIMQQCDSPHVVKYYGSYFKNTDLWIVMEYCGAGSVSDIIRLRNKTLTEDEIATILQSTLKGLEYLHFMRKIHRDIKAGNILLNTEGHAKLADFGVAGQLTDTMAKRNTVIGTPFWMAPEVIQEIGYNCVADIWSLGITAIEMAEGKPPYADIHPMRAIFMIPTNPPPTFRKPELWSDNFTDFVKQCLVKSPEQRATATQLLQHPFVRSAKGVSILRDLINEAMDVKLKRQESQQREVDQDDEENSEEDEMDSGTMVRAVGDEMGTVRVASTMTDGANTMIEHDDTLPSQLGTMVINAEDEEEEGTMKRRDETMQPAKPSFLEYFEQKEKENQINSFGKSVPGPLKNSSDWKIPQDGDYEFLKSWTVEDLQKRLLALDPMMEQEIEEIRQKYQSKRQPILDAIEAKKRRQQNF
# Details: at 0.1 µM
row,SMILES,inhibition
1,COc1cccc(/C=N/Nc2ncnc3c2cnn3-c2cccc(OC)c2)c1,2.42%
2,COc1ccc2ncn(-c3cc(O[C@H](C)c4ccccc4Cl)c(C(N)=O)s3)c2c1,3.89%
3,O=C(Nc1n[nH]c2cc(-c3cc(F)ccc3F)ccc12)C1CC1,1.85%
4,COc1ccc(-c2ccc3c(NC(=O)C4CC4)n[nH]c3n2)cc1,2.12%
5,Clc1ccc(CNc2nccc(-c3cnn4ncccc34)n2)cc1,3.22%
6,CN(C)CCOc1ccc(-c2cc(-c3ccc4c(c3)CCC4=NO)c(-c3ccncc3)o2)cc1,-0.36%
7,COc1cc(N2CCN(C(C)C)CC2)ccc1Nc1nc(Nc2ccc(F)cc2C(=O)NC[C@@H](O)CO)c2cc[nH]c2n1,4.86%
8,Cc1ccc(C(=O)NC(C)C)cc1-c1ccc(C(=O)NCC2CC2)cc1,-3.24%
9,O=C(Nc1ccc(Oc2ccc3[nH]c(NC(=O)c4ccccc4)nc3c2)cc1)Nc1cc(C(F)(F)F)ccc1F,5.74%
10,Cc1ccc(C(=O)NC2CCC2)cc1-c1ccc(C(=O)NCC2CC2)cc1,3.29%
11,O=C1Nc2ccc(I)cc2C1=Cc1cc(Br)c(O)c(Br)c1,3.39%
12,COc1cc(C)c(N(C)C(=O)CN(C)C)cc1Nc1nc(Nc2cccc(F)c2C(N)=O)c2cc[nH]c2n1,4.57%
13,NS(=O)(=O)c1ccc(N/N=C2\C(=O)Nc3ccc(-c4cnco4)cc32)cc1,43.8%
14,CS(=O)(=O)CCNCc1ccc(-c2ccc3ncnc(Nc4ccc(OCc5ccccc5)c(Br)c4)c3c2)o1,2.67%
15,COc1cccc(-n2cnc3c(N/N=C/c4ccncc4)ncnc32)c1,3.6%
16,Cc1ccc(NC(=O)c2ccoc2)cc1-c1ccc(C(=O)NCC2CC2)cc1,4.29%
17,COc1ccc2cc(-c3c(-c4ccncc4)nc(-c4ccc([S+](C)[O-])cc4C)n3C)ccc2c1 (stereo not drawn),-2.13%

row,SMILES,inhibition
1,CCS(=O)(=O)c1ccc(OC)c(Nc2ncc(-c3cccc(-c4ccccc4F)c3)o2)c1,-0.24%
2,Fc1ccc(-c2ncn(C3CCNCC3)c2-c2ccnc(Oc3ccc(F)c(F)c3)n2)cc1,7.1%
3,COc1ccc2cc(-c3c(-c4ccncc4)nc(-c4ccc(S(C)(=O)=O)cc4C)n3C)ccc2c1,2.82%
4,O=C1NC(=O)C(c2cccc(Cl)c2)=C1Nc1ccc(Cl)c(C(=O)O)c1,5.13%
5,CN(C)c1ccc2c(c1)/C(=C/Nc1ccc(S(N)(=O)=O)cc1)C(=O)N2,44.2%
6,CN(c1ccc(NC(=O)Nc2c(Cl)cccc2Cl)cc1)c1ccnc(Nc2cccc(CS(C)(=O)=O)c2)n1,8.06%
7,COc1ccc(C2=C(N3CCc4ccccc43)C(=O)NC2=O)cc1,7.03%
8,NS(=O)(=O)c1ccc(Nc2cc(-c3ccc(O)c(F)c3)n[nH]2)cc1,-1.34%
9,COc1cc2ncn(-c3cc(OCCc4ccccc4)c(C(N)=O)s3)c2cc1OC,2.99%
10,CN1CCN(CCCNc2nc3ccc(Oc4ccc(NC(=O)Nc5cc(C(F)(F)F)ccc5F)cc4)cc3[nH]2)CC1,3.59%
11,CCc1ccc(Oc2nccc(-c3c(-c4ccc(F)cc4)ncn3C3CCNCC3)n2)cc1,3.84%
12,CCS(=O)(=O)c1ccc(OC)c(Nc2ncc(-c3ccccc3Cl)o2)c1,1.96%
13,c1ccc(-c2n[nH]cc2-c2ccnc(-c3ccc(OCCN4CCOCC4)cc3)c2)nc1,1.73%
14,COc1cc(Nc2ncc3c(C)nc(-c4cccc(Oc5ccccc5)c4)n3n2)cc(OC)c1OC,5.41%
15,CNC(=O)c1cncc(/C=C/c2c(C)cccc2C)c1,2.23%
16,COc1cc(Nc2ncc3c(C)nc(-c4cccc(C(F)(F)F)c4)n3n2)cc(OC)c1OC,7.12%
17,CCN(CC)Cc1ccc(Nc2nccc(-c3cnn4ncccc34)n2)cc1,1.35%
